Where a name gives a salt, the structure may show the parent alone. Values without a mark were called inactive.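 The calls were made as follows: for the amine columns active = adjusted P below 0.05 in both replicates with a change the same way and a mean fold change under 0.8 or over 1.25; inactive = the rest.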
System: Klebsiella aerogenes DSM 30053
Assay: fold change of Putrescine concentration vs plate DMSO controls (fold change (ratio)); higher = more amine produced, active = hit call of the paper (significant change in both replicates, either direction)
Conditions: incubation time: 27 h, anaerobic, 37 °C
How it was run: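 Using LC–triple-quadrupole MS with dynamic MRM, amines were quantified against external calibration curves and corrected for drift within each batch. Samples were whole anaerobic mGAM cultures of four gut strains, grown 27 h at 37 °C from OD 0.1 before 1:1 dilution, extracted with cold acetonitrile/methanol containing 0.1% formic acid and centrifuged. Compounds were present at 20 µM final (sweeteners at 50 µM final). The numbers are fold changes versus plate DMSO controls, each the mean of 2 biological replicates.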

Row | Compound | fold change of Putrescine concentration
1 | CC(N)(Cc1ccc(O)c(O)c1)C(=O)O (centres undefined) [(L) Methyldopa] (20 µM) | 1.06
2 | CN[C@@H]1[C@H](O[C@H]2[C@H](O[C@H]3[C@H](O)[C@@H](O)[C@H](N=C(N)N)[C@@H](O)[C@@H]3N=C(N)N)O[C@@H](C)[C@]2(O)C=O)O[C@@H](CO)[C@H](O)[C@H]1O [Streptomycin sulfate] (20 µM) | 1
3 | CCOC(=O)c1ccc(OC(=O)CCCCCNC(=N)N)cc1 [Gabexate mesilate] (20 µM) | 1.07
4 | NS(=O)(=O)c1cc(C(=O)O)c(NCc2ccco2)cc1Cl [Furosemide] (20 µM) | 0.984
5 | CC(C)(Oc1ccc(Cl)cc1)C(=O)O [Clofibric acid] (20 µM) | 1.02
6 | Cc1ccc(C(C)NC(=O)[C@@H](NC(=O)OC(C)C)C(C)C)cc1 (some centres undefined) (20 µM) | 1
7 | COC(c1ccccc1)(c1ccccc1)[C@H](Oc1nc(C)cc(C)n1)C(=O)O [Ambrisentan] (20 µM) | 0.992
8 | CN1CCN(CCCN2c3ccccc3Sc3ccc(C(F)(F)F)cc32)CC1 [Trifluoperazine dihydrochloride] (20 µM) | 0.955
9 | C[N+](C)(CCOc1ccccc1)Cc1ccccc1.O=C([O-])c1cc2ccccc2cc1O [Bephenium hydroxynaphthoate] (20 µM) | 0.99
10 | c1ccc2cc3c(ccc4ccccc43)cc2c1 [Benz[a]anthracene] (20 µM) | 0.901
11 | C[C@H]1C[C@H]2[C@@H]3CCC4=CC(=O)C=C[C@]4(C)[C@@]3(F)[C@@H](O)C[C@]2(C)[C@@]1(O)C(=O)CO [Betamethasone] (20 µM) | 1.01
12 | NC[C@H]1O[C@H](O[C@H]2[C@H](O[C@@H]3O[C@H](CO)[C@@H](O)[C@H]3O)[C@@H](O)[C@H](N)C[C@@H]2N)[C@H](N)[C@@H](O)[C@@H]1O [Ribostamycin sulfate salt] (20 µM) | 0.994
13 | CCOC(=O)C1=C[C@]2(CC)CCCN3CCc4c(n1c1ccccc41)[C@@H]32 [Vinpocetine] (20 µM) | 1.02
14 | CCOC1O[C@H]([C@@H](COCc2ccccc2)OCc2ccccc2)[C@H](OCc2ccccc2)[C@H]1O (some centres undefined) [Tribenoside] (20 µM) | 1.03
15 | NCCCC[C@H](N[C@@H](CCc1ccccc1)C(=O)O)C(=O)N1CCC[C@H]1C(=O)O [Lisinopril] (20 µM) | 0.988
16 | CC(C)(C)NC[C@H](O)c1ccc(O)c(CO)c1 [Levalbuterol hydrochloride] (20 µM) | 0.996
17 | O=C(CCCl)NCc1ccccc1 [Beclamide] (20 µM) | 1.01
18 | Cc1onc(-c2ccccc2Cl)c1C(=O)N[C@@H]1C(=O)N2[C@@H]1SC(C)(C)[C@@H]2C(=O)O [Cloxacillin sodium salt] (20 µM) | 1.02
19 | CCN1CCCC1CNC(=O)c1cc(S(N)(=O)=O)ccc1OC (centres undefined) [Sulpiride] (20 µM) | 1.02
20 | CCOc1ccc(NC(N)=O)cc1 [(4-Ethoxyphenyl)urea] (50 µM) | 0.986

Row | Compound | fold change of Putrescine concentration
21 | O=C1OC(CN2CCOCC2)CN1/N=C/c1ccc([N+](=O)[O-])o1 (centres undefined) [Furaltadone hydrochloride] (20 µM) | 0.939
22 | Cc1cc(N)c2ccccc2[n+]1CCCCCCCCCC[n+]1c(C)cc(N)c2ccccc21 [Dequalinium dichloride] (20 µM) | 1
23 | Cc1ccc(C(=O)c2ccc(CC(=O)O)n2C)cc1 [Tolmetin sodium salt dihydrate] (20 µM) | 1.01
24 | CCCSc1nc(N[C@@H]2C[C@H]2c2ccc(F)c(F)c2)c2nnn([C@@H]3C[C@H](OCCO)[C@@H](O)[C@H]3O)c2n1 [Ticagrelor] (20 µM) | 1.04
25 | CNc1ncnc2c1ncn2[C@@H]1O[C@H](CO)[C@@H](O)[C@H]1O [N6-methyladenosine] (20 µM) | 0.992
26 | Cc1c(N(C)CS(=O)(=O)O)c(=O)n(-c2ccccc2)n1C [Dipyrone sodium salt] (20 µM) | 0.957
27 | CN(c1nccc(=O)[nH]1)C1CCN(c2nc3ccccc3n2Cc2ccc(F)cc2)CC1 [Mizolastine] (20 µM) | 0.991
28 | CC(CN(C)C)C(C)(O)Cc1ccc(Cl)cc1 (centres undefined) [Clobutinol hydrochloride] (20 µM) | 0.997
29 | Oc1c(Cl)cc(Cl)c2cccnc12 [Chloroxine] (20 µM) | 0.981
30 | CC(=O)OCC(=O)[C@@]1(O)CC[C@H]2[C@@H]3CCC4=CC(=O)CC[C@]4(C)[C@@]3(F)[C@@H](O)C[C@@]21C [Fludrocortisone acetate] (20 µM) | 1
31 | CC1=C(C(=O)O)N2C(=O)[C@@H](NC(=O)[C@H](N)c3ccc(O)cc3)[C@H]2SC1 [Cefadroxil] (20 µM) | 1.01
32 | OC[C@H]1O[C@@](CO)(O[C@H]2O[C@H](CO)[C@@H](O)[C@H](O)[C@H]2O)[C@@H](O)[C@@H]1O [Sucrose] (50 µM) | 0.977
33 | CCN(CC)CCOC(=O)C(c1ccccc1)C1CCCCC1 (centres undefined) [Drofenine hydrochloride] (20 µM) | 1.01
34 | CN(C)CCCN1c2ccccc2Sc2ccccc21 [Promazine hydrochloride] (20 µM) | 0.995
35 | CCc1cccc(CC)c1NC(=O)CN(CC(=O)O)CC(=O)O [Etifenin] (20 µM) | 1
36 | CC(Cc1cccc(C(F)(F)F)c1)NCCOC(=O)c1ccccc1 (centres undefined) [Benfluorex] (20 µM) | 1
37 | Cn1c(=O)c2c(ncn2C)n(C)c1=O [Caffeine] (20 µM) | 0.997
38 | O=c1[nH]c(=O)n([C@H]2C[C@H](O)[C@@H](CO)O2)cc1C(F)(F)F [Trifluridine] (20 µM) | 0.972
39 | CCOC(=O)NNc1nncc2ccccc12 [Todralazine hydrochloride] (20 µM) | 0.984
